Source: PubChem BioAssay (Tox21)
Values joined by “and” are separate entries in the source; they are usually repeats but may differ in a detail not shown here. Equal values may be shown once. Active and inactive are the calls of the source. Where a call stands in place of a potency, no number is given. Unless noted, the call rests on the fitted dose curve; in most records, active means well fitted curve in the direction sought with a large enough effect in the repeat runs; inconclusive means weak or mixed curves; inactive means flat fitted curve, though single readings scatter.

How the values were obtained:
[1] = qHTS assay to test for compound auto fluorescence at 535 nm (green) in HEK293 cells (AID 720680); settings: green autofluorescence 485/535 nm; series mostly up to 91.3 µM
[2] = qHTS assay to test for compound auto fluorescence at 535 nm (green) in HEK293 cell free culture (AID 720682); settings: cell-free medium, green autofluorescence 485/535 nm; series mostly up to 91.3 µM
Method in brief: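 Each library compound, or DMSO control, is added by pintool to medium alone, comprising DMEM and 10% FBS. Emission at 535 nm following 485 nm excitation is quantified against fluorescein.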

[3] = qHTS assay to test for compound auto fluorescence at 590 nm (red) in HEK293 cell free culture (AID 720683); settings: cell-free medium autofluorescence, Ex540/Em590 red; series mostly up to 91.3 µM
Method in brief: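 Cell-free wells of DMEM with 10% FBS received compound, and intrinsic fluorescence was read at excitation/emission 540/590 nm. Values expressed as equivalence to Rose Bengal sodium.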

[4] = qHTS assay to test for compound auto fluorescence at 590 nm (red) in HepG2 cell free culture (AID 720684); settings: cell-free medium autofluorescence, red 540/590 nm; series mostly up to 91.3 µM
Method in brief: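 Auto fluorescence equivalency versus Rose Bengal sodium, red channel Ex/Em 540/590 nm; compounds in cell-free MEM/10% FBS; DMSO vehicle control.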

[5] = qHTS assay to test for compound auto fluorescence at 460 nm (blue) in HepG2 cell free culture (AID 720685); settings: Cell-free culture medium, blue autofluorescence 405/460 nm; series mostly up to 91.3 µM
Method in brief: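 Cell-free plates of MEM plus 10% FBS received 23 nL compound or DMSO vehicle; blue-channel (405/460 nm) intensity scored against triamterene as reference fluorophore.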

[6] = qHTS assay to test for compound auto fluorescence at 535 nm (green) in HepG2 cell free culture (AID 720686); settings: Cell-free medium, green autofluorescence 485/535 nm; series mostly up to 91.3 µM
[7] = qHTS assay to test for compound auto fluorescence at 460 nm (blue) in HepG2 cells (AID 720687); settings: autofluorescence 405/460 nm, 1 h; series mostly up to 91.3 µM
Method in brief: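 HepG2 cells in MEM with 10% FBS, attached overnight at 37 C, were exposed to compound or DMSO for 1 hr at 37 C, 5% CO2. Blue fluorescence was read at 405/460 nm, with triamterene as reference fluorophore.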

[8] = target: Glucocorticoid receptor (Homo sapiens) (UniProt P04150); experiment: qHTS assay to identify small molecule agonists of the glucocorticoid receptor (GR) signaling pathway (AID 720691; active means well fitted activation curve with a large enough effect in the signal ratio in the repeat runs, not every such curve was filed as active; inconclusive means weak or mixed curves, or effect the other way; inactive means no such curve, though single readings can be large or run the other way; the % refers to the signal ratio; further: potency means the concentration at half of the fitted maximal effect); settings: GR-bla HeLa, beta-lactamase reporter ratio, 18 h; series mostly up to 62.4 µM
Glucocorticoid receptor (Homo sapiens), sequence (P04150 whole entry, looked up): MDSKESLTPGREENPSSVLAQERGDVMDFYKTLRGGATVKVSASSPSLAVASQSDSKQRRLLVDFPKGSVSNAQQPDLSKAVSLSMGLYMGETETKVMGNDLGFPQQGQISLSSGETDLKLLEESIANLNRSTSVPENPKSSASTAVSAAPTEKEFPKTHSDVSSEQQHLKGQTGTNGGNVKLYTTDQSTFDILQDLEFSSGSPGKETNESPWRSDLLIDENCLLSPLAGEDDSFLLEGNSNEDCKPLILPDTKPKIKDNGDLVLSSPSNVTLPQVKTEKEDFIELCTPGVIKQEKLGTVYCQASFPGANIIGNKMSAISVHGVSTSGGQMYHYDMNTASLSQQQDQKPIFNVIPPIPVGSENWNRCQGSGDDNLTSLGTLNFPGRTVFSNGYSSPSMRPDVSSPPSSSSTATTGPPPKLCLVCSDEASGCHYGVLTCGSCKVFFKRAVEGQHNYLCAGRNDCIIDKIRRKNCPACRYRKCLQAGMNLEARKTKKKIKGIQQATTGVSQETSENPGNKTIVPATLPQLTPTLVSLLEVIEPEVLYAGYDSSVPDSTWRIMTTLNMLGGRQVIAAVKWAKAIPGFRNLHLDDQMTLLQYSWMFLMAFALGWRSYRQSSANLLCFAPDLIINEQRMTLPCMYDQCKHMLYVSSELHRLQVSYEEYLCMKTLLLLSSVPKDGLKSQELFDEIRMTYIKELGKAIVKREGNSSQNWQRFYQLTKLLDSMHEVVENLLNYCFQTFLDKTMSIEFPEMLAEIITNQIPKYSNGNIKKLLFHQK
Method in brief: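 Agonist-mode qHTS in HeLa cells stably expressing a glucocorticoid-response-element beta-lactamase reporter. Fluorescence intensity read with FRET substrate (2 h, room temperature) after 18 h compound treatment at 37 C.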

[9] = target: Glucocorticoid receptor (Homo sapiens) (UniProt P04150); experiment: qHTS assay to identify small molecule antagonists of the glucocorticoid receptor (GR) signaling pathway (AID 720692; active means well fitted inhibition curve with a large enough effect in the signal ratio in the repeat runs, not every such curve was filed as active; inconclusive means weak or mixed curves, or effect the other way; inactive means no such curve, though single readings can be large or run the other way; the % refers to the signal ratio); settings: GR-bla HeLa, beta-lactamase FRET ratio, dexamethasone-stimulated, 18 h; series mostly up to 58.5 µM
Method in brief: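 Inhibition of dexamethasone-driven (5 nM final) beta-lactamase expression was measured in GRE-reporter HeLa cells over 18 h at 37C. Fluorescence was read after 2 h with the B/G FRET substrate at room temperature.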

Row | SMILES | Potency [1] | Potency [2] | Potency [3] | Potency [4] | Potency [5] | Potency [6] | Potency [7] | Potency [8] | Potency [9]
1 | O=S1(=O)CCCO1 | inactive | inactive | inactive | inactive | inactive | inactive | inactive | inactive | inactive
2 | CC(=O)Nc1ccc2c(c1)Cc1cc(NC(C)=O)ccc1-2 | inactive | inactive | inactive |  | inactive | inactive |  | inactive | 
3 | CC(=O)[C@@]1(O)CC[C@H]2[C@@H]3C[C@H](C)C4=CC(=O)C=C[C@]4(C)[C@@]3(F)[C@@H](O)C[C@@]21C | inactive | inactive | inactive |  | inactive | inactive | inactive | 12.9 nM [inconclusive] (active) and 3.5 nM (active) | 
